The full ranking holds about 110,000 compounds; the median of “z-score” is about -0.1, and the highest 2% start at about 2. What follows is part of a selection rich in the highest values, with near analogues and random picks from the rest. Active and inactive are the calls of the source.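 How the source made its calls: active means z-score in the third read window above 3 or below -3; inactive means the rest.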
Target: Metabotropic glutamate receptor 8 (Rattus norvegicus) (UniProt P70579)
Assay: mGluR8 Gi/Go-coupled signaling modulation – cell-based, rat, thallium flux, HTS, primary screen (AID 488969)
Settings: HEK293 rat mGluR8, GIRK (G protein-gated inwardly rectifying potassium channel) thallium flux, FluoZin2; at 10 µM; stronger effect = higher value; submaximal glutamate (EC20) added with thallium

Sequence of Metabotropic glutamate receptor 8 (Rattus norvegicus) (P70579 whole entry, looked up): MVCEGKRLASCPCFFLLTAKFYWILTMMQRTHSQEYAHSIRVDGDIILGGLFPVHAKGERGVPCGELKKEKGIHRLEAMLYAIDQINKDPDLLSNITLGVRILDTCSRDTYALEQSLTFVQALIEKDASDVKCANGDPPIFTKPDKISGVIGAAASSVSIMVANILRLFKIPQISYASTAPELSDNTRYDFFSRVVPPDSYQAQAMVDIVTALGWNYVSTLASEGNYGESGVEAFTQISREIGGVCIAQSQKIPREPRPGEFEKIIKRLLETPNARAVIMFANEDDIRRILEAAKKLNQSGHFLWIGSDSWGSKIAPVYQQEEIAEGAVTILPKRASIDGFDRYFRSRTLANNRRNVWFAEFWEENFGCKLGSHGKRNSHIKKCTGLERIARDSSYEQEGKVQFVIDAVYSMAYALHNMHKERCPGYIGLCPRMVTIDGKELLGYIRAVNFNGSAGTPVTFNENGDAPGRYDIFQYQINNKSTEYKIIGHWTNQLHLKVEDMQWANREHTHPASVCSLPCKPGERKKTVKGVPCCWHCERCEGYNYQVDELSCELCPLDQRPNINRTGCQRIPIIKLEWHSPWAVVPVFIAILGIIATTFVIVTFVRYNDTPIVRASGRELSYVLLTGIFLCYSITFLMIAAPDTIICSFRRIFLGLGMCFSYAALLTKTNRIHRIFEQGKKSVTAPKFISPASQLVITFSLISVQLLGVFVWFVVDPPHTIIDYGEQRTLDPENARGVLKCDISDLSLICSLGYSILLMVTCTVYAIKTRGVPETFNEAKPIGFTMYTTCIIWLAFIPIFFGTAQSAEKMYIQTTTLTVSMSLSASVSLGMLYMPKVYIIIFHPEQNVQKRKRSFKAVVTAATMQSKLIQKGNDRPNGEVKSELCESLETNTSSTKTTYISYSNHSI

How did the z-score turn out when `Cc1ccc(/C=C(\C#N)c2nc3ccccc3[nH]2)s1` was run?
Its z-score is -0.0719.

How did the z-score turn out when `CCC(=O)NC(=S)Nc1cccc(Cl)c1N1CCCCC1` was run?
Its z-score is 0.315.

For `N#Cc1nc(Cc2ccccc2)oc1N1CCN(c2cccc(Cl)c2)CC1`, which z-score is on record?
The z-score was 0.287.

How did the z-score turn out when `Cc1cccc(OCC(=O)Nc2ccccc2N2CCCCC2)c1` was run?
The z-score was 0.378.

For `CN1CCN(C(=O)c2ccc(-c3nn(C)c(=O)c4ccccc34)cc2)CC1`, which z-score is on record?
The z-score was -0.877.

For `Clc1ncnc2scc(C3COc4ccccc4O3)c12` (stereo unspecified), which z-score is on record?
Its z-score is -0.228.

For `CCN(CC)C(=O)COc1cc(C)cc2oc(=O)cc(-c3ccccc3)c12`, which z-score is on record?
The z-score was -0.189.

How did the z-score turn out when `Cc1cc(NC(=O)COc2ccc(Cl)cc2Cl)n(-c2ccccc2)n1` was run?
The z-score was 12.2 (active).

With `CC(=O)c1cccc(NC(=O)C2CC(c3ccc(F)cc3)=NO2)c1` (stereo unspecified) as the compound, how does the z-score read?
The z-score was -0.0875.

`Cc1ccc2nsnc2c1S(=O)(=O)Nc1cccc2nsnc12` was tested. Which z-score did it give?
The z-score was 14.7 (active).

For `C/C(=N/NC(=O)OC(C)(C)C)c1ccco1`, which z-score is on record?
The z-score was -0.124.

How did the z-score turn out when `COCc1nnc(NC(=O)C(C)C)s1` was run?
The z-score was 3.48 (active).

Which z-score does the source give for `O=[N+]([O-])c1cc(/C=N/N2CCN(c3ccccc3)CC2)ccc1Cl` here?
Its z-score is 2.02.

For `CCOC(=O)C1CCCN(C(=O)COc2ccccc2O)C1` (stereo unspecified), which z-score is on record?
Its z-score is 0.0285.

Which z-score does the source give for `CCOC(=O)c1c(C)[nH]c(=S)c(C#N)c1-c1ccc(OC)cc1` here?
The z-score was 0.501.

For `Cc1cc(C)c2cc(C)c3nnc(SCC(=O)NCc4ccc5c(c4)OCO5)n3c2c1`, which z-score is on record?
The z-score was -0.513.

Which z-score does the source give for `O=C(CCS(=O)(=O)Cc1ccccc1)N1CCc2ccccc2C1` here?
The z-score was -0.136.

With `CS(=O)(=O)c1ccc2nc(NC(=O)Nc3ccc(Cl)c(Cl)c3)sc2c1` as the compound, how does the z-score read?
Its z-score is 3.23 (active).

Which z-score does the source give for `CCOC(=O)COc1c(OC)cc(Cl)cc1C1Nc2ccccc2C(=O)N1c1ccccc1` (stereo unspecified) here?
The z-score was 0.355.

`S=C(NCc1cccs1)Nc1ccc(Cl)cc1` was tested. Which z-score did it give?
Its z-score is 0.118.

How did the z-score turn out when `CC(C)CC(=O)NCCCCc1ccccc1` was run?
The z-score was -0.29.

How did the z-score turn out when `Cc1ccc(C(=O)NNC(=S)Nc2cccc3ccccc23)s1` was run?
Its z-score is 1.65.

How did the z-score turn out when `CCCNC(=O)C1CCN(S(=O)(=O)c2ccc(-c3nn[nH]n3)cc2)CC1` was run?
Its z-score is -0.171.

`Fc1ccccc1NC(=S)NCCc1ccccc1` was tested. Which z-score did it give?
Its z-score is 0.134.

Which z-score does the source give for `O=C(Cc1cccs1)N(Cc1ccco1)C1(C(=O)NC2CCCCC2)CCCCC1` here?
Its z-score is 1.89.

How did the z-score turn out when `O=C(CCC(=O)Nc1ccccc1Cl)N/N=C/c1ccccc1` was run?
Its z-score is -0.0425.

With `CCCCCNc1nc(-c2ccccc2)cs1` as the compound, how does the z-score read?
The z-score was 3.86 (active).

How did the z-score turn out when `COc1ccc(NC2=Nc3cccc4cccc2c34)cc1` was run?
The z-score was -0.54.

For `N/C(=N\OC(=O)c1ccc(Br)cc1)c1ccccc1`, which z-score is on record?
Its z-score is -0.37.

Which z-score does the source give for `CCc1nc(Nc2ccc(OC)c(OC)c2)c2nnn(Cc3ccccc3Cl)c2n1` here?
Its z-score is 0.049.

With `COc1ccc(NC(=O)N2CC(C)OC(C)C2)cc1OC` (stereo unspecified) as the compound, how does the z-score read?
The z-score was -0.307.

For `COC(=O)Sc1nc(N2CCOCC2)c2c(c1C#N)CC(C)(C)OC2`, which z-score is on record?
The z-score was -2.52.

Which z-score does the source give for `CSc1nc(Sc2ccccc2)c2ccccc2n1` here?
Its z-score is 4.56 (active).

How did the z-score turn out when `O=C(Nc1cccc(C(=O)N2CCCC2)c1)c1ccccc1Cl` was run?
Its z-score is -0.0275.

For `Cc1cccc(NC(=O)c2cccs2)n1`, which z-score is on record?
The z-score was 0.965.

Which z-score does the source give for `CCCn1cc(NC(=O)c2cc(-c3ccccc3)on2)cn1` here?
Its z-score is 13 (active).

With `O=C(Nc1nc(-c2cc(Cl)sc2Cl)cs1)c1ccc(Br)s1` as the compound, how does the z-score read?
Its z-score is 0.0927.

Which z-score does the source give for `Cc1csc(SCC(=O)NCc2cccs2)n1` here?
The z-score was 0.824.

`CNc1ccccc1-n1ccc(-c2ccccc2)n1` was tested. Which z-score did it give?
Its z-score is 1.11.

Which z-score does the source give for `Cc1ccc(NC(=S)N/N=C/c2ccc(Cl)c([N+](=O)[O-])c2)cc1` here?
Its z-score is -0.0758.

How did the z-score turn out when `CCn1c2ccccc2c2cc(/C=N/n3cnnc3)ccc21` was run?
The z-score was -1.04.

Which z-score does the source give for `C/C(=N\NC(=O)COc1ccccc1F)c1cc2ccccc2o1` here?
Its z-score is -0.0133.

For `Cc1ccccc1NC(=S)NC(=O)c1cncc(Br)c1`, which z-score is on record?
The z-score was 6.92 (active).

For `CCCn1nnc(NC(=O)COc2ccc(CC)cc2)n1`, which z-score is on record?
The z-score was -0.0151.

`COC(=O)c1ccc(C)c(NC(=O)Cc2coc3cc(OC)ccc23)c1` was tested. Which z-score did it give?
Its z-score is 0.022.

`CC(=O)N1CCCc2ccccc21` was tested. Which z-score did it give?
Its z-score is 0.0326.

For `O=C(Cc1ccccc1)Nc1nc(=O)c2ccccc2s1`, which z-score is on record?
The z-score was 5.11 (active).

How did the z-score turn out when `Cc1oc(-c2cccc(Cl)c2)nc1CN1CCC(C(=O)NCc2ccco2)CC1` was run?
The z-score was -4.86 (active).

`Cc1ccc([N+](=O)[O-])cc1NC(=O)c1ccc(C(C)(C)C)cc1` was tested. Which z-score did it give?
Its z-score is -1.53.

How did the z-score turn out when `CCOC(=O)N1CCN(C(=O)c2cc3cc(Br)ccc3oc2=O)CC1` was run?
Its z-score is -0.271.

`CCOC(=O)c1c(NC(=O)CCN2C(=O)c3ccccc3C2=O)sc(C(=O)OC(C)C)c1C` was tested. Which z-score did it give?
Its z-score is -0.193.

Which z-score does the source give for `Cc1cccc(CSCCNC(=O)Nc2ccccc2)c1` here?
Its z-score is -0.872.

Which z-score does the source give for `O=C1/C(=C/c2cccnc2)SC(=S)N1c1ccc(F)cc1` here?
Its z-score is -0.12.

How did the z-score turn out when `CC(C)[C@H](NC(=O)c1ccccc1)C(=O)N1CCc2ccccc21` was run?
The z-score was -0.0295.

How did the z-score turn out when `CC1CCN(S(=O)(=O)c2ccc(NC(=O)CN3CCCC(C)C3)cc2)CC1` (stereo unspecified) was run?
Its z-score is 0.282.

For `CCOC(=O)c1cccc(NC(=O)/C(=C\c2ccccc2)NC(=O)c2ccccc2Cl)c1`, which z-score is on record?
Its z-score is -0.208.

Which z-score does the source give for `COC(=O)C1=NN(C(=O)c2ccccc2)C(C)(O)C1` (stereo unspecified) here?
Its z-score is 0.19.

`CCN(CC)C(=O)CSCc1cnn(-c2ccccc2)c1-n1cccc1` was tested. Which z-score did it give?
Its z-score is 0.216.

With `Cc1ccc(Cn2c(SCC(=O)Nc3cc(C)on3)nc3ccccc3c2=O)cc1` as the compound, how does the z-score read?
The z-score was 1.07.

For `Cc1csc(SCC(=O)Nc2nc(-c3ccccc3)cs2)n1`, which z-score is on record?
The z-score was 1.07.

How did the z-score turn out when `CCCN(CCC)S(=O)(=O)c1ccc(C(=O)Nc2nc(-c3ccccc3)c(C(=O)OCC)s2)cc1` was run?
Its z-score is -0.243.

With `CCNC(=S)N/N=C(\C)c1ccc(Cl)s1` as the compound, how does the z-score read?
Its z-score is 4.7 (active).

With `COc1cccc(-c2cc(C(=O)N3CCN(Cc4ccccc4)CC3)no2)c1` as the compound, how does the z-score read?
The z-score was 0.395.

With `O=C(COc1cc(O)c2c(=O)cc(-c3ccccc3)oc2c1)c1ccccc1` as the compound, how does the z-score read?
The z-score was 0.0143.

How did the z-score turn out when `CC1(C)CC(=O)C2=C(C1)Nc1ccccc1NC2c1nc2ccccc2[nH]1` (stereo unspecified) was run?
The z-score was -0.113.

With `Oc1[nH]c2ccccc2c1N=Nc1ccc(F)cc1` as the compound, how does the z-score read?
The z-score was -0.405.
